Test results: PubChem BioAssay (EPA / NIEHS)
Calls of active or inactive are those of the source. Rule for the calls: active = hit-call score of the fitted dose curve at least 0.9, where 1 is the maximum; inactive = score below 0.9.

Assay: STM_H9_OrnithineISnorm_perc: Stemina devTOX quickPredict H9 human embryonic stem cell (hESC)-based Assay for Ornithine (ORN) Metabolite Biomarker, Normalized (AID 2283712);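 note: ornithine released into spent medium during last day measured by mass spectrometry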
Excerpt: STM_H9_secretome utilizes undifferentiated H9 cells to measure relative changes in two metabolites, ornithine (ORN) and cystine (CYSS) in the secretome, targeting a critical drop in the ORN/CYSS ratio as a biomarker for developmental toxicity.STM_H9_OrnithineISnorm is one of 10 components calculated in the STM_H9_secretome assay. It measures the integrated area of the endogenous ornithine normalized to the spiked-in isotopically labeled standard and to the median value of the 0.1% DMSO neutral control treatment using UPLC-HRMS technology.Data from the assay component STM_H9_OrnithineISnorm_perc was analyzed at the assay endpoint STM_H9_OrnithineISnorm_perc in the positive analysis fitting direction relative to DMSO as the negative control and baseline of activity. Using a type of binding reporter, gain or loss-of-signal activity can be used to understand relative metabolite change.
H9 hESCs maintained in a pluripotent state were exposed to test compound for 72h with chemical replenishment with media replacement every 24h. Cell-conditioned media from the final 24-h treatment period was collected for analysis of the targeted biomarker, and cell viability of the corresponding cell layer was assessed. The chemical library was tested in blinded fashion. Each test plate included 1uM Methotrexate (MTX; Selleck Chemicals, Houston, Texas) as a positive reference, 5 nM MTX as a negative reference, 0.1% DMSO as the neutral (vehicle) control, and sample-level media blanks.H9 cell-conditioned media from the final 24-h treatment period was collected for analysis of the targeted biomarker and cell viability was measured from the corresponding cell layer. Cell viability was measured using the CellTiter-Fluor assay (Promega, Madison, Wisconsin) based on proteolytic cleavage of a substrate to fluorescent signal proportional to the number of living cells. The cell viability Relative Fluorescence Unit (RFU) was background corrected and normalized to mean RFU of the neutral control (0.1% DMSO). The collected H9-cell-conditioned media samples were processed for targeted biomarker analysis as described (Palmer et al., 2013). Briefly, spent media samples were deproteinized (40% acetonitrile) and processed for UPLC-HRMS. Data acquisition was performed using 4 separate UPLC-HRMS systems, consisting of an Agilent 1290 Infinity LC system (Agilent Technologies) interfaced with an Agilent high-resolution mass spectrometer (models G6520A, G6520B, G6530A, and G6224A). A Waters Acquity UPLC BEH Amide column (2.1mm x 50mm, 1.7lm particle size; Waters, Milford, Massachusetts) maintained at 40C was applied for separation of metabolites using a 6.5min solvent gradient with 0.1% formic acid in water and 0.1% formic acid in acetonitrile (1.0ml/min flow rate). Data were acquired using MassHunter Acquisition software (version B 04.00, Agilent Technologies). The extracted ion chromatogram (EIC) areas for ORN, CYSS, and their respective spike-in C13-standards were determined using the Agilent MassHunter Quantitative Analysis software, version B.05.00 or newer (Agilent Technologies), and data were normalized as described in Palmer et al. (2017).

SMILES | AC50 | outcome
COC(=O)N(OC)c1ccccc1COc1ccn(-c2ccc(Cl)cc2)n1 | 0.85 µM (active) | 
CCOC(=O)CC(SP(=S)(OC)OC)C(=O)OCC (stereo not drawn) | 76.9 µM (active) | 
CON(C)C(=O)Nc1ccc(Cl)c(Cl)c1 | 50 µM (active) | 
CCCCC(CC)COC(=O)c1ccccc1C(=O)OCC(CC)CCCC (stereo not drawn) |  | inactive
CC(C)(C)c1ccc(CSc2cnn(C(C)(C)C)c(=O)c2Cl)cc1 | 0.0663 µM (active) | 
COC(=O)c1ccccc1C(=O)OC |  | inactive
OC(c1ccc(Cl)cc1)(c1cncnc1)c1ccccc1Cl (stereo not drawn) | 50 µM (active) | 
N#Cc1nn(-c2c(Cl)cc(C(F)(F)F)cc2Cl)c(N)c1S(=O)C(F)(F)F (stereo not drawn) | 35.5 µM (active) | 
CCCCNC(=O)n1c(NC(=O)OC)nc2ccccc21 | 6.13 µM (active) | 
CCON=C(CC)C1=C(O)CC(c2c(C)cc(C)cc2C)CC1=O (stereo not drawn) |  | inactive
COc1nc(NC(C)C)nc(NC(C)C)n1 |  | inactive
C=CCC1=C(C)[C@@H](OC(=O)[C@@H]2[C@@H](C=C(C)C)C2(C)C)CC1=O |  | inactive
CN(C)C(=S)SSC(=S)N(C)C | 17.7 µM (active) | 
C#CCOS(=O)OC1CCCCC1Oc1ccc(C(C)(C)C)cc1 (stereo not drawn) | 3.33 µM (active) | 
CC1COC(Cn2cncn2)(c2ccc(Oc3ccc(Cl)cc3)cc2Cl)O1 (stereo not drawn) | 3.93 µM (active) | 
CCNc1nc(Cl)nc(NCC)n1 | 0.053 µM (active) | 
CO/C=C(/C(=O)OC)c1ccccc1Oc1cc(Oc2ccccc2C#N)ncn1 |  | inactive
CCNc1nc(Cl)nc(NC(C)C)n1 | 0.12 µM (active) | 
C=CC1(C)OC(=O)N(c2cc(Cl)cc(Cl)c2)C1=O (stereo not drawn) |  | inactive
CCc1nn(C)c(C(=O)NCc2ccc(C(C)(C)C)cc2)c1Cl | 1.84 µM (active) | 
CCCCOC(=O)c1ccccc1C(=O)OCCCC | 76.3 µM (active) | 
CCCC1COC(Cn2cncn2)(c2ccc(Cl)cc2Cl)O1 (stereo not drawn) | 85.5 µM (active) | 
COc1ccc(C(c2ccc(OC)cc2)C(Cl)(Cl)Cl)cc1 |  | inactive
